From PubChem BioAssay
p53 reactivator: re-activators of mutant p53; AID 504706; 0.063% of 320,000 active; H1299 p53-A138V BP100-luciferase reporter, luminescence, 24 h; Potency, µM (highest dose often 92.2 µM), without a hit: at the highest dose activity change, positive = activation, hits mostly activators; active means well fitted activation curve with a large enough effect; inconclusive means small, poorly fitted or top-dose-only effect; inactive means no such curve, though single readings can be large or run the other way; further: potency means the concentration at half of the fitted maximal effect; % of control where 0% means no effect; nearly all actives have a fitted effect of over 45% in size
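H1299 (p53-null), stable ts p53-A138V + BP100-Luc; 1000 cells/well, Opti-MEM/10% FBS; cpd 4 pt, 1:5; 24 h, 37 deg C, 5% CO2; detection reagent 10 min RT; luminescence.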
TRPV1 PAM: potentiators of human vanilloid receptor 1 (TRPV1); TRPV1-expressing cells, Fluo-8 calcium influx, capsaicin EC20 potentiation; 0.02% of 320,000 active; Q8NER1; potentiation, % at 8.33 µM; in the data active means potentiation above about 80%; inconclusive means between about 30% and that limit; further: 0% is about no effect
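TRPV1-expressing cells were cultured overnight at 35.5C and loaded with Fluo-8 calcium dye for 40 to 90 min at room temperature. After a 10 s baseline, compound was added and calcium influx was read kinetically for 3 min (ex 480/em 520 nm).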
KCNH2 WT inh: blocks the wildtype human KCNH2 potassium channel | Q12809 | U2OS, BacMam KCNH2, thallium flux FluxOr; hits give low values | activity change, % at 1.84 µM | 0.37% of 340,000 active | AID 720551;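 active means maximum activity change below -70%; inconclusive means maximum activity change between -70% and -50%; inactive means maximum activity change above -50%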; further: on the % scale 0 is the no-effect control and ±100 the full control effect
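U2OS cells transduced with wild-type KCNH2 virus are loaded with FluxOr dye for 45 min, and thallium flux is measured in kinetic reads before and after stimulation buffer. Rate constants are normalized to DMSO controls.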
KCNH2 3.1 block: inhibitors of human KCNH2 3.1 potassium channel isoform | activity change, % (tested at about 1.8 µM) | AID 720553 | U2OS KCNH2 3.1, thallium flux FluxOr; hits give low values | 0.95% of 340,000 active;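 active means maximum activity change below -70%; inconclusive means maximum activity change from -70% to -50%; inactive means maximum activity change above -50%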;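 further: thallium influx rate constant from kinetic fluorescence after stimulation buffer; on the % scale 0 is the no-effect control and ±100 the full control effect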
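Channel expression came from 3.1 mutant virus (1.77 x 10^8 /mL) applied to suspended U2OS cells for 4 h. Flux was tracked with FluxOr dye plus Red40 quencher, and kinetic rate constants normalized to controls.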
ClpP mod: qHTS Assay for Activators of ClpP; ATP-dependent Clp protease proteolytic subunit (Bacillus subtilis (strain 168)), P80244; purified B. subtilis ClpP, FRET peptide cleavage, 20 min; Potency, µM (titrated, usually from 57.5 µM), without a hit: at the top dose activity change, negative = active; 1.9% of 340,000 active; active means well fitted falling curve with a large enough effect; inconclusive means small, poorly fitted or top-dose-only effect; inactive means no such curve, though single readings can be large or run the other way; further: potency means the concentration at half of the fitted maximal effect; the source files actives as falling curves though it sought activators and does not explain the sign; nearly all actives have a fitted effect of over 65% in size
Target sequence (P80244 whole entry, looked up): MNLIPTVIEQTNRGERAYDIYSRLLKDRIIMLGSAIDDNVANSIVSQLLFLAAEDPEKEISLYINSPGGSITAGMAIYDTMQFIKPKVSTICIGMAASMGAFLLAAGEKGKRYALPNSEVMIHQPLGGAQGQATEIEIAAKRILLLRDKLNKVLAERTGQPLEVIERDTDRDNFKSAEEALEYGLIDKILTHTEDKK
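FRET quenching reversal measured ClpP activation: 10 microg/mL B. subtilis ClpP at pH 8 with the FRET-FV decapeptide, read at 430 nm after 320 nm excitation. The 20-min minus 0-min signal was scaled between DMSO/no-enzyme wells and ADEP (5.8 microM final).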
TRPV1 ag: agonists of human vanilloid receptor 1 (TRPV1); 0.19% of 320,000 active; Q8NER1; activation, % at 8.33 µM; TRPV1-expressing cells, Fluo-8 calcium influx, agonist mode; AID 540275; in the data active means activation above about 80%; inconclusive means between about 30% and that limit; further: 0% is about no effect
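Cells expressing TRPV1 were dye-loaded with Fluo-8 and read kinetically: 10 s baseline, 3 min after compound (agonist portion), then 2 min after EC20 capsaicin (allosteric enhancer portion). Calcium-bound dye fluorescence at 480/520 nm.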
* = called active by the depositor; i = inactive; u = inconclusive; x = no result shown. A selection: hits, their analogues and other compounds. The true share with any hit is near 2.6%.

SMILES | p53 reactivator | TRPV1 PAM | KCNH2 WT inh | KCNH2 3.1 block | ClpP mod | TRPV1 ag
CCOC(=O)N1CCC(NC(=O)c2cnn(-c3cccc(F)c3)c2-n2cccc2)CC1 | x | x | x | x | 1% | x
C[C@H](CO)N1C[C@H](C)[C@@H](CN(C)S(=O)(=O)c2cn(C)cn2)Oc2c(NC(=O)Nc3ccc4c(c3)OCO4)cccc2C1=O | -3% | x | -4 | -123* | -3% | x
COc1ccc(C(=O)/C=C/C(=O)N(Cc2ccc3c(c2)OCO3)C(C(=O)NC2CCCCC2)c2ccncc2)c(O)c1 (configuration not stated) | -5% | -17 | 0 | -16 | 13µM* | u
C[C@H](CO)N1C[C@H](C)[C@@H](CN(C)Cc2ccccc2)OCc2cnnn2CCCC1=O | x | x | -4 | -10 | -3% | x
CCOC(=O)N1CCN(Cc2nc3cc([N+](=O)[O-])ccc3n2C(C)C)CC1 | x | x | x | x | -1% | x
c1ccc2c(c1)Cn1c-2nc2ccccc21 | u | -26 | -17 | 3 | 25µM* | 16
O=C(Cn1c2ncccc2c(=O)n1-c1ccccc1)Nc1cccc(C(F)(F)F)c1 | x | x | x | x | 4% | x
CCc1nn2c(=O)cc(COC(=O)c3cccc(NC(=O)COc4ccccc4F)c3)nc2s1 | x | x | x | x | 5% | x
CCCCNc1ccccc1C(=O)OCC(=O)Nc1ccc(S(N)(=O)=O)cc1 | 1% | -6 | -3 | -20 | 28µM* | u
CSc1ccc(/C=N/NC(=O)c2ccc(C)c(C)c2)cc1 | u | -2 | -3 | -15 | u | 82*
Cc1noc(C)c1COC(=O)c1cc2c(C)nn(-c3ccc(F)cc3)c2s1 | 0% | -9 | -3 | -2 | -4% | 5
CCOC(=O)C1(C)NC(c2ccccc2F)C2C(=O)N(CC)C(=O)C21 (configuration not stated) | 9% | -7 | 2 | -8 | 28µM* | 1
CCCC(=O)Nc1ccc2c(c1)C(=O)N(CCC(=O)O)C2=O | -2% | 3 | 6 | 15 | 28µM* | 3
Cc1ccc(-n2c(SCC(=O)Nc3ccc4c(c3)OCO4)nnc2-c2cccs2)cc1 | 7% | -12 | -154* | u | -15% | -5
CCC(=NCc1ccccc1)C1=C(O)C(C(=O)OC)C(C)(C)CC1=O (configuration not stated) | 0% | -3 | 6 | 25 | 3.2µM* | 0
O=[N+]([O-])c1ccc2c(c1)C(N1CCN(CCO)CC1)Cc1ccc(F)cc1S2 (configuration not stated) | x | x | x | x | -1% | x
CCOC(=O)[C@]12CCC=C1N(Cc1ccc3c(c1)OCO3)C(=O)[C@H](CC(=O)NCc1ccc(C)o1)C2 | x | x | x | x | -8% | x
N#Cc1c(-n2ncnc2-c2ccccc2Cl)sc2c1CCCCC2 | x | x | x | x | 1% | x
CC(C)Oc1ccc(C(=O)Nc2ccc3oc(-c4ccncc4)nc3c2)cc1 | x | x | x | x | -26% | x
O=C(CSc1ncccc1C(=O)O)NC1CCCCCCC1 | 0% | 7 | -3 | -79* | -1% | 0
CCCCNc1c(-c2ccc(SC3CCCCC3)cc2)nc2ccccn12 | 21% | -6 | u | -81* | 4% | u
CCc1cccc(C)c1NC(=O)Cn1cc2c(n1)CCCCC2 | x | x | x | x | 1% | x
CCCC(=O)Nc1ccc(-c2nc3ncccc3o2)cc1C | x | x | x | x | 4% | x
CC1=C(C(=O)Nc2ccc(C)cc2C)C(c2cc(Br)ccc2F)n2ncc(C(=O)Nc3ccc(C)cc3)c2N1 (configuration not stated) | x | x | x | x | 20µM* | x
CCOC(=O)c1c(C)n(OCc2ccccc2)c2ccc3c(no[n+]3[O-])c12 | 8% | -6 | -3 | -5 | 0% | 14
SMILES | p53 reactivator | TRPV1 PAM | KCNH2 WT inh | KCNH2 3.1 block | ClpP mod | TRPV1 ag
O=C(NCCC1=CCCCC1)c1ccc(Cl)c(S(=O)(=O)N2CCOCC2)c1 | 16% | -13 | -3 | 1 | -3% | 82*
Cc1ncc(CN2CCCC(C(=O)Nc3ccc(-c4cccc(F)c4)cc3)C2)n1C (configuration not stated) | 13% | 5 | -17 | -84* | -3% | -1
COc1cc2c(cc1NC(=O)Nc1cccc(C)c1)oc1ccccc12 | -5% | 9 | -6 | 7 | 28µM* | 2
COc1ccc(C(=O)NC(=S)Nc2ccc(N3CCCC3)cc2)cc1 | 0% | 0 | -1 | -89* | x | 0
Cc1ccc(C)c(OCC(=O)Nc2c(C)n(C)n(-c3ccccc3)c2=O)c1 | 1% | 27 | -15 | 2 | -2% | -3
CCc1nnc2c(NCc3cccc(OC)c3)nc3ccccc3n12 | x | x | x | x | -11% | x
COc1ccccc1/C=C/c1nc2ccccc2s1 | x | x | x | x | -11% | x
COc1cccc(OC)c1OCCN(C)C | 2% | -1 | 5 | 5 | -2% | 1
Cn1nnc(NC(=O)c2ccc(Br)o2)n1 | 10% | -5 | -19 | -77* | -15% | 1
NS(=O)(=O)c1cccc(NC(=O)/C=C/c2cccs2)c1 | -8% | -7 | -6 | 0 | -2% | 94*
CC(C)(C)c1ccc(/C=C/C(=O)Nc2cccnc2)cc1 | u | -20 | -10 | 10 | -2% | 101*
CCC(C)Sc1ccc(-c2nc3ccc(C)cn3c2NCc2ccccc2)cc1OC (configuration not stated) | 16% | 30 | 0 | -47 | 4% | 88*
O=C(NCc1ccccc1Cl)c1ccc(S(=O)(=O)Nc2cccc(C(F)(F)F)c2)cc1 | 3% | -1 | 2 | 2 | 20µM* | 3
CCC(C)Sc1cccc(-c2nc3cc(C)ccn3c2NCc2ccccc2)c1 (configuration not stated) | 21% | 14 | 3 | -41 | u | 93*
O=C(COC(=O)C1CCN(c2ccc(C(F)(F)F)cn2)CC1)c1ccc(Cl)cc1 | 15% | -14 | 7 | 5 | -5% | 2
COc1cccc(-n2c(SCC(N)=O)nnc2-c2ccco2)c1 | -35% | 3 | 11 | 2 | 32µM* | 0
CCOc1ccc(NC(=S)NS(=O)(=O)c2cc(Br)ccc2OCC)cc1 | x | x | -1 | -7 | 0% | x
C[C@@H]1CN([C@H](C)CO)S(=O)(=O)c2ccc(C#Cc3ccccc3F)cc2O[C@@H]1CN(C)C(=O)Cc1ccccc1 | x | x | 14 | -22 | u | x
O=C(C1=NOC(CNc2ncc(C(F)(F)F)cc2Cl)C1)N1CCOCC1 (configuration not stated) | -4% | -9 | i | 7 | x | 121*
CCCCN(C)C(=O)c1ccc2c(c1)NC(=O)C(CC(C)C)N2 (configuration not stated) | x | x | x | x | -13% | x
COc1cccc(C2CC(=O)Nc3c2c(=O)nc2c(C)cccn32)c1 (configuration not stated) | x | x | x | x | -1% | x
Cc1cc(C)c(S(=O)(=O)c2ccc(Cl)cc2)c(Cl)n1 | -6% | -7 | -2 | 0 | x | 2
COc1ccccc1C(=O)Nc1ccnn1C1CCN(Cc2cn(C)c3ccccc23)CC1 | 16% | 0 | -26 | -77* | -1% | 3
